Only some compounds are listed: those with a hit (about 1.6% of all), similar ones and a draw of the others.
KCNQ2 block: blocks the rat KCNQ2 potassium channel | 1.1% of 310,000 active | CHO-K1 KCNQ2, FluxOR thallium flux, 20 min; stronger effect = lower value | O88943 | B-score at 10 µM;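 active = fluorescence ratio B-score at most minus 3 library SDs, with starting brightness B-score within 2 library SDs, cut at about -5.5 in these data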
KCNQ2 pot: KCNQ2 (rat) channel potentiation; O88943; CHO-K1 KCNQ2, FluxOR thallium flux fluorescence; stronger effect = higher value; 0.54% of 310,000 active; B-score at 10 µM; AID 2239;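 active = fluorescence ratio B-score at least 3 SD of library B-scores, with initial fluorescence B-score within 3 of them, cut at about 5.3 in these data; same plate scores as AID 2156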;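 note: B-score of peak minus minimum over baseline fluorescence ratio after K+ and Tl+ stimulus; positive B-score means potentiation of KCNQ2 with more thallium influx and brighter signal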
KCNQ2 block conf: rat KCNQ2 channel inhibition, confirmatory screen; activity change, negative = inhibition, % at 10 µM; shares compounds with KCNQ2 block; KCNQ2-expressing cells, thallium flux; stronger effect = lower value; 57% of 1,000 active;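 note: 0% = vehicle wells and values are ratio percent relative to vehicle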
KCNQ1 spec: KCNQ2 inhibitor that also affects human KCNQ1 channel | shares compounds with KCNQ2 block | KCNQ1-expressing cells, FluxOR thallium flux fluorescence; stronger effect = lower value | activity change, negative = inhibition, % at 10 µM | 15% of 1,000 active;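 active = activity change at least 3 SD of negative controls below their mean in both duplicate wells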;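 note: CHO cells stably transfected with KCNQ1 and depolarized by potassium stimulus; peak minus minimum fluorescence over baseline after thallium addition; 0% = vehicle negative control and -100% = blank without thallium stimulus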
CHO Tl ctr: KCNQ2 inhibitor counter-screen hit in parental CHO cells. 14% of 1,000 active. activity change, % at 10 µM. thallium flux counter-screen; stronger effect = lower value. AID 493029. shares compounds with KCNQ2 block;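 note: 0% = vehicle negative controls with stimulus buffer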
KCNQ2 patch conf: blocks rat KCNQ2 current in automated patch clamp. KCNQ2-expressing cells. shares compounds with KCNQ2 block. 49% of 550 active. AID 588531. calls only at 10 µM
Active calls of the source: *. Unless noted, the rule behind the calls is not given here.

What do the screens show for `CCCCN(c1nc2ccccc2nc1Cl)S(=O)(=O)c1ccc(C)cc1`?
KCNQ2 block: inactive

Results for O=C(COC(=O)CCSc1ccc(Cl)cc1)NCc1ccccc1Cl ?
KCNQ2 block: inactive; KCNQ2 pot: 0.33

What do the screens show for `CCn1c(C)c(C)c2cc(C(=O)N3CCN(c4ccccc4)CC3)ccc21`?
KCNQ2 block: -6.88*; KCNQ2 pot: -6.88; KCNQ2 block conf: inactive; KCNQ1 spec: inactive; CHO Tl ctr: inactive

How did O=C(c1ccco1)N1CCN(c2ncnc3c2cnn3-c2ccccc2)CC1 do in these assays?
KCNQ2 block: inactive; KCNQ2 pot: 0.79

Results for CN(C)c1ccc(-n2cccc2/C=C/[N+](=O)[O-])cc1 ?
KCNQ2 block: inactive

Results for CCN(CC)C(=S)NC(=O)c1ccc(Cl)cc1Cl ?
KCNQ2 block: inactive; KCNQ2 pot: 4.17

What do the screens show for `Cn1c(CSc2ncccn2)nnc1SCC(=O)N1CCCCCC1`?
KCNQ2 block: inactive; KCNQ2 pot: 0.82

Results for COc1cc(/C=N/N=C(N)N)ccc1OCc1ccccc1Cl ?
KCNQ2 block: -10.4*; KCNQ2 pot: -10.4; KCNQ2 block conf: -25.5%*; KCNQ1 spec: inactive; CHO Tl ctr: inactive; KCNQ2 patch conf: inactive

How did O=C(Cn1ncc2c3ccccc3n(Cc3ccccc3)c2c1=O)NC1CCCC1 do in these assays?
KCNQ2 block: inactive

Results for COc1cc2c(cc1OC)C(C)N(C(=O)c1cc3c(s1)-c1ccccc1OC3)CC2 (stereo not given) ?
KCNQ2 block: -8.44*; KCNQ2 pot: -8.44; KCNQ2 block conf: inactive; KCNQ1 spec: inactive; CHO Tl ctr: inactive

Results for CCCCn1c(=N)n(CC(O)COc2ccccc2)c2ccccc21 (stereo not given) ?
KCNQ2 block: inactive; KCNQ2 pot: 1.01

How did Cc1ccc(NC(=S)N(C)C(c2ccccc2)c2ccccc2)cc1C do in these assays?
KCNQ2 block: -8.36*; KCNQ2 pot: -8.36; KCNQ2 block conf: -25.0%*; KCNQ1 spec: inactive; CHO Tl ctr: inactive; KCNQ2 patch conf: inactive

How did COCCNC(=O)/C(C#N)=C/c1cccs1 do in these assays?
KCNQ2 block: inactive

How did O=c1c2cc(Cl)ccc2[nH]c(=S)n1Cc1ccco1 do in these assays?
KCNQ2 block: inactive

How did COc1cc2c(cc1OC)CN(CC(=O)Nc1cccc(C)c1)CC2 do in these assays?
KCNQ2 block: inactive

How did Cc1ccc2nc(SCC(=O)Nc3cccc(F)c3)nc(=O)n2c1 do in these assays?
KCNQ2 block: inactive

How did Cc1ccc(S(=O)(=O)N2CCC(=O)N(C(COCc3ccc(C(F)(F)F)cc3)C(C)C)CC2)cc1 (stereo not given) do in these assays?
KCNQ2 block: inactive

How did O=C(c1ccco1)N(CCC(c1ccccc1)c1ccco1)Cc1ccc(F)cc1 (stereo not given) do in these assays?
KCNQ2 block: -7.85*; KCNQ2 pot: -7.85; KCNQ2 block conf: -45.5%*; KCNQ1 spec: -46.0%*; CHO Tl ctr: -42.5%*; KCNQ2 patch conf: active

Results for COc1ccc(-c2c[n+]3c4n2CCCCC4=C(c2ccc(Br)cc2)C3)cc1 ?
KCNQ2 block: -8.68*; KCNQ2 pot: -8.68; KCNQ2 block conf: -33.0%*; KCNQ1 spec: inactive; CHO Tl ctr: inactive; KCNQ2 patch conf: inactive

Results for CCn1c(=O)c2sccc2n(Cc2cc(C(=O)OC)ccc2OC)c1=O ?
KCNQ2 block: inactive

Results for Cc1cc(O)ccc1N1C(=O)c2cccc3cc([N+](=O)[O-])cc(c23)C1=O ?
KCNQ2 block: inactive

Results for O=C(CN(C(=O)c1csnn1)c1ccccc1C(F)(F)F)NCc1ccccc1 ?
KCNQ2 block: inactive

How did COc1cc(OC)c(C2=NOC(C(=O)N3CCCc4ccccc43)C2)cc1Cl (stereo not given) do in these assays?
KCNQ2 block: inactive; KCNQ2 pot: 0.18

Results for O=C(CSC1=NCCS1)NC(c1ccccc1)c1ccccc1 ?
KCNQ2 block: -8.25*; KCNQ2 pot: -8.25; KCNQ2 block conf: -42.0%*; KCNQ1 spec: -34.5%*; CHO Tl ctr: -32.0%*; KCNQ2 patch conf: active

Results for COc1ccc(S(=O)(=O)N2CCCCCC2)cc1C(=O)N(C)Cc1ccc(C)cc1 ?
KCNQ2 block: inactive

How did COc1ccc(C(C)NC(=O)Nc2ccc(C(C)=O)cc2)cc1OC (stereo not given) do in these assays?
KCNQ2 block: inactive; KCNQ2 pot: 1.27

Screens (PubChem BioAssay)
